Source: PubChem BioAssay AID1159580 (chemical genetic matrix, 2015)
About 2,000 (36%) of roughly 5,500 compounds were called active. Another 18% or so got no clear call; they are omitted. Cut-off read from the data, not from the text of the source: active = normalized growth mostly below about 0.91 (no sharp cut-off); inconclusive = no clear call, values can overlap the other calls; inactive = mostly above about 0.92. The list shows a part of the results.

Experiment: chemical genetic growth profiling, strain panel (AID 1159580);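 note: tested at 20 µM; growth read once vehicle control cultures reached saturation at 30 °C; 1 = growth at the plate median or of vehicle wells; lower values mean less growth of the strain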
Settings: S. cerevisiae deletion strains, growth OD
[1] = locus YAL021C, strain ccr4, active compounds read low
[2] = locus YAL026C, strain drs2, active compounds read low
[3] = locus YAL030W, strain snc1, active compounds read low
[4] = locus YBL061C, strain skt5, active compounds read low
[5] = locus YBR009C, strain hhf1, active compounds read low
[6] = locus YBR023C, strain chs3, active compounds read low
[7] = locus YBR171W, strain sec66, active compounds read low
[8] = locus YBR231C, strain swc5, active compounds read low
[9] = locus YBR279W, strain paf1, active compounds read low
[10] = locus YCL011C, strain gbp2, active compounds read low
[11] = locus YCL016C, strain dcc1, active compounds read low
[12] = locus YCL061C, strain MRC1, active compounds read low
[13] = locus YCL069W, strain vba3, active compounds read low
[14] = locus YCR088W, strain abp1, active compounds read low
[15] = locus YDL005C, strain med2, active compounds read low
[16] = locus YDL040C, strain nat1, active compounds read low
[17] = locus YDR001C, strain nth1, active compounds read low
[18] = locus YDR069C, strain doa4, active compounds read low
[19] = locus YDR137W, strain rgp1, active compounds read low
[20] = locus YDR159W, strain sac3, active compounds read low
[21] = locus YDR297W, strain sur2, active compounds read low
[22] = locus YDR334W, strain swr1, active compounds read low
[23] = locus YDR335W, strain msn5, active compounds read low
[24] = locus YDR392W, strain spt3, active compounds read low
[25] = locus YEL003W, strain gim4, active compounds read low
[26] = locus YEL037C, strain rad23, active compounds read low
[27] = locus YEL061C, strain CIN8 (second series), active compounds read low
[28] = locus YER015W, strain faa2, active compounds read low
[29] = locus YER016W, strain bim1, active compounds read low
[30] = locus YER111C, strain swi4, active compounds read low
[31] = locus YER155C, strain BEM2 (second series), active compounds read low
[32] = locus YFR010W, strain ubp6, active compounds read low
[33] = locus YGL167C, strain pmr1, active compounds read low
[34] = locus YGL173C, strain kem1, active compounds read low
[35] = locus YGL227W, strain vid30, active compounds read low
[36] = locus YGL240W, strain doc1, active compounds read low
[37] = locus YGL253W, strain hxk2, active compounds read low
[38] = locus YHR013C, strain ard1, active compounds read low
[39] = locus YHR027C, strain rpn1, active compounds read low
[40] = locus YHR142W, strain chs7, active compounds read low
[41] = locus YJL092W, strain hpr5, active compounds read low
[42] = locus YJL095W, strain BCK1 (second series), active compounds read low
[43] = locus YJL115W, strain asf1, active compounds read low
[44] = locus YJL129C, strain trk1, active compounds read low
[45] = locus YJL154C, strain vps35, active compounds read low
[46] = locus YJL164C, strain tpk1, active compounds read low
[47] = locus YJL166W, strain qcr8, active compounds read low
[48] = locus YJL187C, strain SWE1, active compounds read low
[49] = locus YKL160W, strain elf1, active compounds read low
[50] = locus YKR026C, strain gcn3, active compounds read low
[51] = locus YKR091W, strain srl3, active compounds read low
[52] = locus YLL001W, strain dnm1, active compounds read low
[53] = locus YLL026W, active compounds read low
[54] = locus YLL041C, strain sdh2, active compounds read low
[55] = locus YLR027C, strain aat2, active compounds read low
[56] = locus YLR221C, strain rsa3, active compounds read low
[57] = locus YLR258W, strain gsy2, active compounds read low
[58] = locus YLR262C, strain YPT6 (second series), active compounds read low
[59] = locus YLR320W, strain mms22, active compounds read low
[60] = locus YLR342W, strain FKS1, active compounds read low
[61] = locus YLR357W, strain rsc2, active compounds read low
[62] = locus YLR370C, strain arc18, active compounds read low
[63] = locus YLR384C, strain iki3, active compounds read low
[64] = locus YML120C, strain ndi1, active compounds read low
[65] = locus YMR058W, strain fet3, active compounds read low
[66] = locus YMR125W, strain sto1, active compounds read low
[67] = locus YMR129W, active compounds read low
[68] = locus YMR205C, strain PFK2, active compounds read low
[69] = locus YMR231W, strain pep5, active compounds read low
[70] = locus YNL071W, strain lat1, active compounds read low
[71] = locus YNL209W, strain ssb2, active compounds read low
[72] = locus YNL248C, strain rpa49, active compounds read low
[73] = locus YNL322C, strain KRE1 (second series), active compounds read low
[74] = locus YNR049C, strain mso1, active compounds read low
[75] = locus YOR001W, strain rrp6, active compounds read low
[76] = locus YOR070C, strain gyp1, active compounds read low
[77] = locus YOR080W, strain dia2, active compounds read low
[78] = locus YOR083W, strain WHI5, active compounds read low
[79] = locus YOR106W, strain vam3, active compounds read low
[80] = locus YOR265W, strain rbl2, active compounds read low
[81] = locus YOR270C, strain vph1, active compounds read low
[82] = locus YOR290C, strain snf2, active compounds read low
[83] = locus YPL051W, strain arl3, active compounds read low
[84] = locus YPL078C, strain atp4, active compounds read low
[85] = locus YPL106C, strain sse1, active compounds read low
[86] = locus YPL240C, strain hsp82, active compounds read low

Measured: normalized growth

CC(CCC(=O)O)[C@H]1CCC2C3CC[C@@H]4C[C@H](O)CC[C@]4(C)C3C=C[C@@]21C (some centres not stated)
inactive: [1] 0.968 | [3] 1.01 | [4] 1.01 | [5] 0.964 | [6] 0.95 | [7] 0.976 | [8] 1.02 | [9] 0.972 | [10] 0.994 | [11] 0.962 | [12] 0.989 | [13] 0.997 | [14] 1.02 | [15] 0.992 | [16] 1.01 | [17] 1.01 | [18] 1 | [20] 0.948 | [21] 1 | [22] 0.991 | [23] 0.969 | [25] 0.968 | [26] 0.995 | [27] 1.01 | [28] 1.01 | [29] 0.999 | [30] 1 | [31] 1.08 | [32] 0.987 | [33] 0.989 | [35] 1.03 | [36] 0.982 | [37] 0.955 | [38] 0.973 | [39] 0.996 | [41] 0.986 | [42] 1 | [43] 1.01 | [44] 0.879 | [45] 1.03 | [48] 0.972 | [50] 1.03 | [51] 1.01 | [52] 1 | [53] 1.01 | [54] 1 | [55] 0.944 | [57] 0.998 | [60] 0.968 | [61] 1.13 | [62] 0.955 | [63] 1.03 | [67] 1.02 | [68] 0.966 | [69] 0.963 | [71] 0.99 | [72] 0.904 | [73] 1.04 | [74] 1 | [77] 0.997 | [80] 1.01 | [81] 0.808 | [86] 0.997
active: [2] 0.907 | [19] 0.501 | locus YDR195W, strain ref2 1.2 [resistant] | [24] 0.485 | [34] 0.812 | [40] 0.839 | [46] 0.899 | [47] 0.894 | [49] 0.881 | [56] 0.898 | [58] 0.532 | [59] 0.742 | [64] 0.861 | [65] 0.869 | [66] 1.11 [resistant] | [70] 0.792 | [75] 0.86 | [76] 0.9 | [78] 0.85 | [79] 0.842 | [82] 0.83 | [83] 0.817 | [84] 0.834 | [85] 1.22 [resistant]

CC(CCC(=O)O)[C@H]1CCC2C3C(=O)C[C@@H]4CC(=O)CC[C@]4(C)C3CC(=O)[C@@]21C (some centres not stated)
inactive: [1] 0.995 | [2] 1 | [3] 0.994 | [4] 0.994 | [5] 0.995 | [6] 0.993 | [7] 0.982 | [8] 0.994 | [9] 0.982 | [10] 0.987 | [11] 0.984 | [12] 0.987 | [13] 0.995 | [14] 0.994 | [15] 0.986 | [16] 0.991 | [17] 0.993 | [18] 1 | [19] 1.01 | [20] 1.01 | locus YDR195W, strain ref2 0.999 | [21] 0.996 | [22] 0.993 | [23] 0.997 | [24] 0.932 | [25] 1.01 | [26] 0.99 | [27] 0.99 | [28] 1.01 | [29] 0.999 | [30] 0.998 | [31] 0.999 | [32] 0.992 | [33] 0.992 | [34] 0.989 | [35] 0.985 | [36] 1.01 | [37] 0.991 | [38] 0.99 | [39] 0.995 | locus YHR030C, strain SLT2, active compounds read low 1.02 | locus YHR079C, strain IRE1, active compounds read low 1.02 | [40] 0.952 | [41] 0.993 | [42] 0.991 | locus YJL095W, strain BCK1, active compounds read low 1.01 | [43] 0.991 | [44] 1.01 | [45] 0.993 | [46] 0.99 | [47] 0.989 | [48] 0.99 | locus YJR066W, strain TOR1, active compounds read low 0.975 | [49] 0.977 | [50] 0.993 | [51] 0.99 | [52] 0.975 | [53] 0.998 | [54] 0.993 | [55] 0.991 | locus YLR113W, strain HOG1, active compounds read low 1.05 | [56] 0.964 | [57] 0.992 | [58] 1 | [59] 0.971 | [60] 0.99 | [61] 0.986 | [62] 0.993 | [63] 0.978 | [64] 0.989 | [65] 0.999 | [66] 0.982 | [67] 0.99 | [68] 0.989 | [69] 0.999 | [70] 0.997 | locus YNL183C, strain NPR1, active compounds read low 0.997 | [71] 0.997 | [72] 0.982 | [73] 0.992 | [74] 0.992 | [75] 1.02 | [76] 0.996 | [77] 0.994 | [78] 0.969 | [79] 0.974 | locus YOR231W, strain MKK1, active compounds read low 1.07 | [80] 0.998 | [81] 0.957 | [82] 0.993 | [83] 1.01 | [84] 0.98 | [85] 0.975 | [86] 1 | locus YPL256C, strain CLN2, active compounds read low 1.02
